According to PubChem BioAssay (NCATS):
Inconclusive results are not listed. Entries that show only a call come without a potency. Activity calls are given as the source filed them. Unless noted, calls follow the shape of the dose curve; as a rule, active = well fitted curve in the direction sought with a large enough effect; inconclusive = small, poorly fitted or top-dose-only effect, or another doubt; inactive = no such curve, though single readings can be large; an effect the other way counts as inactive or inconclusive.

What was measured:
[1] = target: Luciferin 4-monooxygenase (Photinus pyralis) (UniProt P08659); experiment: Biochemical firefly luciferase enzyme assay for NPC (AID 624030); also: nearly all actives have a fitted effect of over 70% in size; also: potency is read from the fitted curve at half-maximal effect
Luciferin 4-monooxygenase (Photinus pyralis), sequence (P08659 whole entry, looked up): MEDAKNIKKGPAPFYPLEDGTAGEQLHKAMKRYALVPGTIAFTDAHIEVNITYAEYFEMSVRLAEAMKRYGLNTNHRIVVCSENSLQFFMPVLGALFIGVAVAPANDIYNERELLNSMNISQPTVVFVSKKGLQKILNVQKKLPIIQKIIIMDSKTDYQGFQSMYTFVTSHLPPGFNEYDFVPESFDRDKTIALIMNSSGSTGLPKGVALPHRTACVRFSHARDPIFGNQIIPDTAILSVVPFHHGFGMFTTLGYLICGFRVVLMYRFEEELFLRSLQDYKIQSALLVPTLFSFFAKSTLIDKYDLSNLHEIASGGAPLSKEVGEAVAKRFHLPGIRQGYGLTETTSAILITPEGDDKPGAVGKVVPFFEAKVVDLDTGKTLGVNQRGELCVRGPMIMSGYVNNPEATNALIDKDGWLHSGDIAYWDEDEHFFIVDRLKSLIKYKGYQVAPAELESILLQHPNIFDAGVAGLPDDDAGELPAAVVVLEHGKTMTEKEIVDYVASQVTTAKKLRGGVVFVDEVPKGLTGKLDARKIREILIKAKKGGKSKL
Procedure, shortened: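 Counter-screen for direct inhibition of the luciferase enzyme by approved-drug library compounds, run at 10 nM enzyme in 50 mM Tris acetate (final). Luminescence was read within 5 min of enzyme-buffer addition and normalized to PTC124 versus DMSO (0%).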

[2] = S16 Schwann cell viability assay (CellTiter-Glo assay) (AID 624031);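 also: native untransfected S16 rat Schwann cells; cellular ATP luminescence as a viability measure; series mostly up to about 58 µM; nearly all actives have a fitted effect of over 70% in size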
Procedure, shortened: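 Cells were seeded at 500-750 per well in phenol red-free DMEM with 10% FBS and left overnight. Compounds or DMSO were pinned in, incubation ran 24 h at 37 °C/5% CO2, then CellTiter-Glo reagent was added and luminescence measured.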

[3] = S16 Schwann cell PMP22 intronic element firefly luciferase assay (AID 624032); also: nearly all actives have a fitted effect of over 30% in size; also: potency is read from the fitted curve at half-maximal effect
Procedure, shortened: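 Rat S16 Schwann cells stably carrying a PMP22 intronic element-driven Fluc reporter were seeded overnight, then exposed to compounds for 24 h at 37 °C. Luminescence was normalized to PTC124 (positive control) and DMSO (0% activity).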

[4] = S16 Schwann cell PMP22 intronic element beta-lactamase assay (AID 624044; calls by dose curve; also: nearly all actives have a fitted effect of over 15% in size; also: potency is read from the fitted curve at half-maximal effect)
Procedure, shortened: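 Rat S16 Schwann cells with beta-Lac driven by a PMP22 intronic element, compound-treated 24 h at 37 °C. LiveBLAzer FRET B/G read: 460 nm normalized to potassium clavulanate vs DMSO; 535 nm FRET as viability; concentration-effect curves classified.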

[5] = target: Glutaminase kidney isoform, mitochondrial (Homo sapiens) (UniProt O94925); experiment: qHTS for Inhibitors of Glutaminase (GLS): LOPAC Validation (AID 624146);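 also: glutamate product detected by oxidase and peroxidase coupled Amplex red fluorescence gain; series mostly up to about 46 µM; nearly all actives have a fitted effect of over 60% in size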
Glutaminase kidney isoform, mitochondrial (Homo sapiens), sequence (O94925 whole entry, looked up, canonical isoform): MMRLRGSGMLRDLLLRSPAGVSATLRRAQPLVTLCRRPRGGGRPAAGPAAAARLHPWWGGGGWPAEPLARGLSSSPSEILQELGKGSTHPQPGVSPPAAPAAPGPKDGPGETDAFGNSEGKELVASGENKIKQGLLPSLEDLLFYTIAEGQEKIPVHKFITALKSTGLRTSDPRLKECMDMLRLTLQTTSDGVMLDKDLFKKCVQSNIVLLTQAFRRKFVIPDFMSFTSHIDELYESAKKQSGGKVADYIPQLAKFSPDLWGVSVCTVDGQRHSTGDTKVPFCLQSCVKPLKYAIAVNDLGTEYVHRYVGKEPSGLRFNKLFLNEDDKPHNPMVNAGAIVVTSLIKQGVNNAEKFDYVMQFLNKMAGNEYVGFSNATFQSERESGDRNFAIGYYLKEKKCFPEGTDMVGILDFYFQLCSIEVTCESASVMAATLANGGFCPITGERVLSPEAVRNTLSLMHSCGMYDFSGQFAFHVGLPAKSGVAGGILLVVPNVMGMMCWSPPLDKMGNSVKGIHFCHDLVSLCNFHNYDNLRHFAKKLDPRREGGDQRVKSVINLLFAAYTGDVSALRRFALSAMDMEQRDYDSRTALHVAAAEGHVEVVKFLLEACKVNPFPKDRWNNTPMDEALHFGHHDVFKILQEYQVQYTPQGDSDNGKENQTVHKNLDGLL
Procedure, shortened: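 Compounds were pin-transferred onto hKGA, after which L-glutamine (1 mM solution) and a detection mix of glutamate oxidase, HRP and Amplex Red were added. Initial and 30 min RT fluorescence reads were collected.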

[6] = qHTS of Trypanosoma Brucei Inhibitors: LOPAC Validation (AID 624147)
Procedure, shortened: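 Quantitative HTS: titrated library compounds versus trypanosomal pyruvate kinase in TEA buffer (pH 7.2) containing KCl, MgCl2, BSA and Tween-20. Reactions were initiated with ADP, 130 uM final. Kinase-Glo Plus luminescence was read after 45 min at RT.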

[7] = target: Glucagon-like peptide 1 receptor (Homo sapiens) (UniProt P43220); experiment: qHTS of GLP-1 Receptor Agonists: LOPAC Validation (AID 624148);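 also: higher luminescence signal means agonism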
Glucagon-like peptide 1 receptor (Homo sapiens), sequence (P43220 whole entry, looked up): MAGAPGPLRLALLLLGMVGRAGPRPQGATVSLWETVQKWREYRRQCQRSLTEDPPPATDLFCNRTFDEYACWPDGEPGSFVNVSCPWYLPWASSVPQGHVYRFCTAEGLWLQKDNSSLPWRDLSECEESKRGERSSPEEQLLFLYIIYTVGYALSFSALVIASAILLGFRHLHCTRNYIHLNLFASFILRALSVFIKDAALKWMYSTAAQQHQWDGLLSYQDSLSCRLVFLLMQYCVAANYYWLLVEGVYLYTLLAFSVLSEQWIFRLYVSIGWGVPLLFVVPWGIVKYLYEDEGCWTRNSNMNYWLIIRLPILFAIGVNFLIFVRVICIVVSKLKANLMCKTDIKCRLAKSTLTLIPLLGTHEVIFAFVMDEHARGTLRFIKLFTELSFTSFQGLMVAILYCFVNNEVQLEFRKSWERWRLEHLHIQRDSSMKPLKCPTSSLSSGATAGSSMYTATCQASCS
Procedure, shortened: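 HEK293 cells stably co-expressing a cAMP-responsive luciferase reporter and a hypersensitive GLP-1R were plated 12 h at 37 °C and exposed to compounds for 4-6 hr at 37 °C, 5% CO2. Luminescence was read 12 min after adding detection reagent.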

[8] = qHTS of Nrf2 Activators: LOPAC Validation (AID 624149)
Procedure, shortened: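 AREc32 cells carrying an ARE-driven firefly luciferase were grown overnight in OPTI-MEM with 5% FBS, then exposed to compounds for 24 hr at 37 deg C. Luciferase signal was read after 30 min with Steady-Glo at RT.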

[9] = target: Bile acid receptor (Homo sapiens) (UniProt Q96RI1); experiment: qHTS assay for small molecule antagonists of farnesoid X receptor signaling (AID 588526; calls by dose curve)
Bile acid receptor (Homo sapiens), sequence (Q96RI1 whole entry, looked up): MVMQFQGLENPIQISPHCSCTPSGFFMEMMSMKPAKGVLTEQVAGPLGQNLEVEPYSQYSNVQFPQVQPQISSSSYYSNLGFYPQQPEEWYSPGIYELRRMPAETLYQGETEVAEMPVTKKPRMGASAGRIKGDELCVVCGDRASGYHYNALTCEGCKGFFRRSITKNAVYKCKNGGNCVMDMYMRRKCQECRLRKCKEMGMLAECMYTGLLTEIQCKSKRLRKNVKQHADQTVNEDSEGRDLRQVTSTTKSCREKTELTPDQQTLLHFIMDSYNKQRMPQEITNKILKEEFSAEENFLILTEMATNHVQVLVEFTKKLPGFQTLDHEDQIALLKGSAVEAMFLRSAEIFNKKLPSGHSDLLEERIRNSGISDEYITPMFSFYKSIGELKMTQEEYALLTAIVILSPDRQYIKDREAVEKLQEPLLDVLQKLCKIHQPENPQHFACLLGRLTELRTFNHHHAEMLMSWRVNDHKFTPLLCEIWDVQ
Procedure, shortened: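 Concentration-response titrations were fitted to the Hill equation for half-maximal inhibition and maximal response, with data normalised to 50 uM chenodeoxycholic acid and DMSO control wells. Cells: FXR-UAS-bla HEK293T, dialyzed FBS.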

[10] = target: Glucocorticoid receptor (Homo sapiens) (UniProt P04150); experiment: qHTS assay for small molecule agonists of glucocorticoid receptor signaling (AID 588532; active = well fitted curve in the direction sought with a large enough effect in the signal ratio, with a control signal flat; the % refers to the signal ratio); conditions: HeLa MMTV-bla, beta-lactamase ratio, agonist, 18 h; stronger effect = higher value; percent of dexamethasone control, DMSO zero
Glucocorticoid receptor (Homo sapiens), sequence (P04150 whole entry, looked up): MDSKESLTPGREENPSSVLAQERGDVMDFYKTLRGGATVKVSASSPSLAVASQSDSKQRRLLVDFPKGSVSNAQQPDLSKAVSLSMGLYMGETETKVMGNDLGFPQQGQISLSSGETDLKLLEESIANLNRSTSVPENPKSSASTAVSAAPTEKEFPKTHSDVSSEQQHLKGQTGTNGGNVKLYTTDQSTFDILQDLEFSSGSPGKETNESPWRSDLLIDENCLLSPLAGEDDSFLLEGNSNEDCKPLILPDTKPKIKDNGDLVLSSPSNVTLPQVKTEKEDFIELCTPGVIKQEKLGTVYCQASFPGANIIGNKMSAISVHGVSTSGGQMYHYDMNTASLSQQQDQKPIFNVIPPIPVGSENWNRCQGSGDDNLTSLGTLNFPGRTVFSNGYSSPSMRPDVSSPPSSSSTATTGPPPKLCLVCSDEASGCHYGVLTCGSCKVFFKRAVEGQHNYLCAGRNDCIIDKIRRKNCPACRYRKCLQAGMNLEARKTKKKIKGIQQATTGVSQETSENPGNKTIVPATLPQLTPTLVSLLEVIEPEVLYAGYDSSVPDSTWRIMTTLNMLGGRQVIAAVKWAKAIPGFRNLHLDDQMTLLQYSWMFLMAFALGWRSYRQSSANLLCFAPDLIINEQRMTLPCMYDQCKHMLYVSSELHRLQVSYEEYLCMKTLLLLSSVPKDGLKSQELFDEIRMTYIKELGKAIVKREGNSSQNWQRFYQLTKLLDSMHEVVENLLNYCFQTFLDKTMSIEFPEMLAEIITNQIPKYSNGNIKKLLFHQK
Procedure, shortened: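 MMTV-bla HeLa, beta-lactamase reporter; medium with 1% charcoal/dextran-stripped FBS; cpds up to 92 uM, 18 h, 37 C; CCF4 readout 460/530 nm; Hill fit → EC50, efficacy vs 0.1 uM dexamethasone = 100%.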

[11] = target: Glucocorticoid receptor (Homo sapiens) (UniProt P04150); experiment: qHTS assay for small molecule antagonists of glucocorticoid receptor signaling (AID 588533; active = well fitted inhibition curve with a large enough effect in the signal ratio, with a control signal flat, not every such curve was filed as active; the % refers to the signal ratio;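 also: cells stimulated with 2 nM dexamethasone as agonist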)
Procedure, shortened: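 Antagonist-mode qHTS: compound titrations added to GRE-bla HeLa cells, then dexamethasone 2 nM final; 18 h, 37 C. CCF4 FRET fluorescence normalized to dexamethasone and DMSO; IC50 from Hill fit.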

[12] = qHTS assay for small molecule antagonists of peroxisome proliferator-activated receptor delta signaling (AID 588535; active = well fitted inhibition curve with a large enough effect in the signal ratio, with a control signal flat, not every such curve was filed as active; the % refers to the signal ratio;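 as to max response: cells co-treated with a PPAR-delta agonist as stimulator during compound exposure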); conditions: HEK293T PPARd-UAS-bla, beta-lactamase FRET ratio, 18 h; 460 nm channel
Procedure, shortened: (§1)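 GeneBLAzer PPAR-delta-UAS-bla HEK293T cells in medium with 2% charcoal/dextran FBS were preincubated 5 hrs at 37 C, then given compounds, incubated 18 hrs at 37 C, and read by CCF4 beta-lactamase fluorescence; IC50 from Hill fits.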

[13] = target: Peroxisome proliferator-activated receptor delta (Homo sapiens) (UniProt Q03181); experiment: as above
Procedure, shortened: as §1

[14] = target: Peroxisome proliferator-activated receptor gamma (Homo sapiens) (UniProt P37231); experiment: qHTS assay for small molecule antagonists of peroxisome proliferator-activated receptor gamma signaling (AID 588537; active = well fitted inhibition curve with a large enough effect in the signal ratio, with a control signal flat, not every such curve was filed as active; the % refers to the signal ratio;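 also: reporter cells co-stimulated with 50 nM rosiglitazone agonist during compound treatment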)
Peroxisome proliferator-activated receptor gamma (Homo sapiens), sequence (P37231 whole entry, looked up): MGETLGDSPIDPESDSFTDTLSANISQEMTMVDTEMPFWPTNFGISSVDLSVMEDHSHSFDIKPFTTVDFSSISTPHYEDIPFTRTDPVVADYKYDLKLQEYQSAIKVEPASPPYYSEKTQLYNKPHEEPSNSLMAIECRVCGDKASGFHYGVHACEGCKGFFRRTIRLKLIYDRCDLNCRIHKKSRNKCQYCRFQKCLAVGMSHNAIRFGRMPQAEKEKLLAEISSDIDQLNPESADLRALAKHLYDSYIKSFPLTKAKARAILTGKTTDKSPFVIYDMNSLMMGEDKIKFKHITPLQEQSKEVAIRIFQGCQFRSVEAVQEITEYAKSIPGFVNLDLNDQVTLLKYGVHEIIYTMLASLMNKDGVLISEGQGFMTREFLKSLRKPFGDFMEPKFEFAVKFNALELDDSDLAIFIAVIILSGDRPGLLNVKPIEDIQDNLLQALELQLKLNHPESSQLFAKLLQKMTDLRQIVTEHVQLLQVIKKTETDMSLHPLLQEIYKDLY
Procedure, shortened: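 PPAR-gamma-UAS-bla HEK293 cells (3000/well, 1% charcoal/dextran-stripped FBS) were preincubated 6-6.5 h at 37 C, given titrated compounds, then stimulated with 50 nM rosiglitazone for 16 h. Beta-lactamase activity was read with CCF4 dye; IC50 came from Hill fits.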

[15] = target: Vitamin D3 receptor (Homo sapiens) (UniProt P11473); experiment: qHTS assay for small molecule antagonists of vitamin D receptor signaling (AID 588541; calls by dose curve;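 also: receptor activated by calcitriol during compound treatment; series mostly up to about 77 µM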)
Vitamin D3 receptor (Homo sapiens), sequence (P11473 whole entry, looked up): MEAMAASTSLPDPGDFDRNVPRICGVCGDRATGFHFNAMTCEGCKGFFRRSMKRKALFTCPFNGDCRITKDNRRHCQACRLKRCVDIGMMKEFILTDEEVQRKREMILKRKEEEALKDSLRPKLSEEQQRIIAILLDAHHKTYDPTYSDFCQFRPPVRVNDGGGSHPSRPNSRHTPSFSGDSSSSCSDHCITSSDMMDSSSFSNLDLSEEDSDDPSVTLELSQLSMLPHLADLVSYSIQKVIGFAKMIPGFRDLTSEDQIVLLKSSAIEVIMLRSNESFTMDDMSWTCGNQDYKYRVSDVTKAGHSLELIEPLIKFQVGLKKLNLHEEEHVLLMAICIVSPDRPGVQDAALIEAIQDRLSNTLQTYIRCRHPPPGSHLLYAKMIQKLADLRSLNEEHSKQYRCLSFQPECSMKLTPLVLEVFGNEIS
Procedure, shortened: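 VDR-UAS-bla HEK293T cells (2000/well, 2% charcoal-stripped FBS) were treated with titrated compounds plus 1-alpha,25-dihydroxyvitamin D3 (50 nM or 3 nM final) for 16 h at 37 C. CCF4 beta-lactamase fluorescence was read; Hill fits gave IC50.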

[16] = target: Vitamin D3 receptor (Homo sapiens) (UniProt P11473); experiment: qHTS assay for small molecule agonists of vitamin D receptor signaling (AID 588543; calls by dose curve)
Procedure, shortened: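 GeneBLAzer VDR-UAS-bla HEK293T cells in 2% charcoal-stripped FBS medium were dosed with compound titrations for 16 h at 37 °C; CCF4 β-lactamase readout (405 nm ex, 460/530 nm em). EC50 and efficacy from Hill fits, normalized to 50 nM calcitriol (100%) and DMSO (0%).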

[17] = target: Thyroid hormone receptor beta (Homo sapiens) (UniProt P10828); experiment: qHTS assay for small molecule agonists of thyroid hormone receptor beta signaling (AID 588545; calls by dose curve)
Thyroid hormone receptor beta (Homo sapiens), sequence (P10828 whole entry, looked up): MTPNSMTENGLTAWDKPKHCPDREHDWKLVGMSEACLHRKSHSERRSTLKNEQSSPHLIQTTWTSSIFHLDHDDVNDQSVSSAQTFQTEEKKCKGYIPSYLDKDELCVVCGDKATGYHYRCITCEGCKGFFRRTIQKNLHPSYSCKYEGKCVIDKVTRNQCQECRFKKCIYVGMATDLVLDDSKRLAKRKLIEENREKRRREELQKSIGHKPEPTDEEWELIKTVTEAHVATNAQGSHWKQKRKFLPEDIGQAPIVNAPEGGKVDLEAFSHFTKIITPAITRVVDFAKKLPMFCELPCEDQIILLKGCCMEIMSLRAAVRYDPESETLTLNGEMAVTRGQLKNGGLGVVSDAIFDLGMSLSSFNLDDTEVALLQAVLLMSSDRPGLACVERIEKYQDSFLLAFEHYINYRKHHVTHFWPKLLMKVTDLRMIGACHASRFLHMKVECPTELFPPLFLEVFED
Procedure, shortened: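 In this cell-based screen, titrated compounds act on HEK 293 cells held in medium with 2% charcoal/dextran FBS, NEAA and pyruvate for 18 hrs at 37 C. Responses are expressed relative to T3 (10 nM) as 100% and basal DMSO as 0%.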

[18] = qHTS assay for small molecule antagonists of retinoid X receptor alpha signaling (AID 588546; active = well fitted inhibition curve with a large enough effect in the signal ratio, with a control signal flat, not every such curve was filed as active; the % refers to the signal ratio;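 also: cells stimulated with 9-cis-retinoic acid as agonist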); conditions: HEK293T RXRa-UAS-bla, beta-lactamase ratio, antagonist mode; measured here: W530 green channel, cytotoxicity proxy
Procedure, shortened: (§2)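 Beta-lactamase reporter inhibition, read as CCF4 fluorescence ratio (ex 405, em 460/530 nm) after 2 h at RT. HEK293T UAS-bla cells, 2500/well, were stimulated with 9-cis-RA at 500 or 100 nM final alongside test compound for 18 h at 37 C.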

[19] = target: Retinoic acid receptor RXR-alpha (Homo sapiens) (UniProt P19793); experiment: as above; conditions: HEK293T RXRa-UAS-bla, beta-lactamase ratio, antagonist mode
Retinoic acid receptor RXR-alpha (Homo sapiens), sequence (P19793 whole entry, looked up): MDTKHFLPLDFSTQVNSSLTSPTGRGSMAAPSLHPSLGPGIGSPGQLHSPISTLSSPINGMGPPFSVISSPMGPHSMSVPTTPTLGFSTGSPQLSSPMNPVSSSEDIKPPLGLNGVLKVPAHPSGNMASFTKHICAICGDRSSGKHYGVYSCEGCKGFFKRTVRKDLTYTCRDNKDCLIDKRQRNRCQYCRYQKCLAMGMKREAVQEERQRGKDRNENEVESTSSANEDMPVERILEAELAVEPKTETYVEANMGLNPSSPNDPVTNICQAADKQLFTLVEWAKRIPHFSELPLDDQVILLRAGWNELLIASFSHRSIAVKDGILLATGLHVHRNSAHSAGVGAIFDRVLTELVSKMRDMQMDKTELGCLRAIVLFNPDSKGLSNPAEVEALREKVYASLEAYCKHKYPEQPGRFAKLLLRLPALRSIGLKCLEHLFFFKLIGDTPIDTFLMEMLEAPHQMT
Procedure, shortened: as §2

[20] = target: Thyroid hormone receptor beta (Homo sapiens) (UniProt P10828); experiment: qHTS assay for small molecule antagonists of thyroid hormone receptor beta signaling (AID 588547; active = well fitted inhibition curve with a large enough effect in the signal ratio, with a control signal flat, not every such curve was filed as active; the % refers to the signal ratio;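 also: cells stimulated with 0.4 nM T3 agonist during compound exposure; series mostly up to about 77 µM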); conditions: TR-UAS-bla HEK293, beta-lactamase ratio, antagonist mode, 18 h
Procedure, shortened: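 TR-UAS-bla GripTite HEK293 cells in 2% charcoal/dextran FBS medium were preincubated 4 h at 37 C, given compound (0.59 nM to 92 uM) plus 0.4 nM T3 (final) for 18 h, then CCF4 for 2 h at RT; Hill fit gave IC50.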

## COc1cc(C(=O)NS(=O)(=O)c2ccccc2C)ccc1Cc1cn(C)c2ccc(NC(=O)OC3CCCC3)cc12
[1]
  Potency: 16.1 µM (active)
[2]
  outcome: inactive
[3]
  Potency: inactive
[4]
  Potency: inactive

## COc1c(N2C[C@@H]3CCCN[C@H]3C2)c(F)cc2c(=O)c(C(=O)O)cn(C3CC3)c12
[1]
  Potency: inactive
[2]
  outcome: inactive
[3]
  Potency: inactive

## Nc1ccn([C@@H]2CS[C@H](CO)O2)c(=O)n1
[1]
  Potency: inactive
[2]
  outcome: inactive
[3]
  Potency: inactive

## CC(C)(C)NC(=O)[C@H]1CN(Cc2cccnc2)CCN1C[C@@H](O)C[C@@H](Cc1ccccc1)C(=O)N[C@H]1c2ccccc2C[C@H]1O
[1]
  Potency: inactive
[3]
  Potency: 36.1 µM (active)
[4]
  Potency: inactive

## O=c1c2ccccc2nc2n1CCc1c-2[nH]c2ccccc12
[5]
  outcome: inactive
[6]
  outcome: inactive
[7]
  outcome: inactive
[8]
  outcome: inactive

## O=c1[nH]c(=O)n(C2CCCO2)cc1F (stereo not drawn)
[1]
  Potency: inactive
[2]
  outcome: inactive
[3]
  Potency: inactive
[4]
  Potency: inactive

## CC=CC1=C(C(=O)O)N2C(=O)[C@H](NC(=O)[C@H](N)c3ccc(O)cc3)[C@@H]2SC1
[1]
  Potency: inactive
[2]
  outcome: inactive
[3]
  Potency: inactive

## CCC1=C[C@@H]2CN(C1)Cc1c([nH]c3ccccc13)[C@@](C(=O)OC)(c1cc3c(cc1OC)N(C)[C@@H]1[C@@](O)(C(=O)OC)[C@H](OC(C)=O)[C@]4(CC)C=CCN5CC[C@]31[C@@H]54)C2
[1]
  Potency: inactive
[2]
  outcome: inactive
[3]
  Potency: 0.907 µM (active)

## Nc1ccc(S(=O)(=O)Nc2ncccn2)cc1
[2]
  outcome: inactive
[3]
  Potency: 6.91 µM (active)
[4]
  Potency: inactive

## CC(=O)SC[C@@H](C)C(=O)N1CCC[C@H]1C(=O)N[C@@H](Cc1ccccc1)C(=O)O
[1]
  Potency: inactive

## Cc1nc2ccc(CN(C)c3ccc(C(=O)N[C@@H](CCC(=O)O)C(=O)O)s3)cc2c(=O)[nH]1
[1]
  Potency: inactive

## COC(=O)C[C@](O)(CCCC(C)(C)O)C(=O)O[C@@H]1C(OC)=C[C@]23CCCN2CCc2cc4c(cc2[C@H]13)OCO4
[1]
  Potency: inactive
[2]
  outcome: inactive

## CC1(C)O[C@@H]2C[C@@H]3[C@H]4C[C@@H](F)C5=CC(=O)C=C[C@]5(C)[C@@]4(F)[C@@H](O)C[C@]3(C)[C@]2(C(=O)CO)O1
[1]
  Potency: inactive
[2]
  outcome: inactive
[3]
  Potency: inactive
[4]
  Potency: inactive

## C=C1C(=CC=C2CCC[C@]3(C)[C@@H]([C@H](C)C=C[C@H](C)C(C)C)CC[C@@H]23)C[C@@H](O)C[C@@H]1O
[1]
  Potency: inactive

## COC(=O)C1=C(C)NC(C)=C(C(=O)OCCN2CCN(C(c3ccccc3)c3ccccc3)CC2)C1c1cccc([N+](=O)[O-])c1 (stereo not drawn)
[1]
  Potency: inactive

## CN1c2cc(O)c(N=NC(N)=O)cc2CC1S(=O)(=O)O (stereo not drawn)
[1]
  Potency: inactive
[2]
  outcome: inactive
[3]
  Potency: inactive
[4]
  Potency: inactive

## O=C(O)CO.[NH2-].[NH2-].[Pt+2]
[1]
  Potency: inactive
[2]
  outcome: inactive
[3]
  Potency: inactive

## CC[C@H]1CN2CCc3cc(OC)c(OC)cc3[C@H]2C[C@@H]1C[C@@H]1NCCc2cc(OC)c(OC)cc21
[1]
  Potency: inactive
[2]
  outcome: inactive

## O=C(O)CCCc1c[nH]c2ccccc12
[9]
  outcome: inactive
[10]
  activation: -4.22% (inactive)
[11]
  outcome: inactive
[12]
  max response: 35.4%
[13]
  outcome: inactive
[14]
  outcome: inactive
[15]
  outcome: inactive
[16]
  outcome: inactive
[17]
  outcome: inactive
[18]
  max response: 7.98%
[19]
  max response: 6.54% (inactive)
[20]
  activity change % (negative = inhibition): 3.26% (inactive)

## C[C@H]1C[C@@H]2[C@@H]([C@@H](O)C[C@@]3(C)[C@H]2CC[C@]3(O)C(=O)CO)[C@@]2(C)C=CC(=O)C=C12
[1]
  Potency: inactive
[2]
  outcome: inactive
[3]
  Potency: inactive
[4]
  Potency: inactive

## Nc1ccn([C@@H]2O[C@H](CO)[C@H](O)C2(F)F)c(=O)n1
[1]
  Potency: inactive
[3]
  Potency: inactive
[4]
  Potency: 0.562 µM (active)
